Source: PubChem BioAssay (National Center for Advancing Translational Sciences (NCATS))
BAZ2B inh – blocks human BAZ2B. Q9UIF8. AlphaScreen BAZ2B-H3K14Ac peptide displacement. Potency, µM (titrated, usually from 114 µM), inactives show top-dose activity change, negative = inhibition, usual class: inhibitors. 360,000 compounds, 4.4% hits; also: % is scaled to controls: 0 for no effect and ±100 for the full control effect; nearly all actives have a fitted effect of over 60% in size
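Protein-peptide AlphaScreen: BAZ2B 50 nM, b-H3K14Ac 50 nM, 1x PBS pH 7.4 + 0.01% Tween-20. Preincubation 30 min RT; cpd 30 min RT (top 110 uM); beads 20 min RT, light-protected.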
Sfp inh – Sfp phosphopantetheinyl transferase inhibition. Q9F4F7. Biochemical Sfp PPTase activity, qHTS. Potency, µM, for inactives: largest response in the series, negative = inhibition, hits mostly inhibitors. 310,000 compounds, 3.5% hits. AID 1490;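 also: the enzyme is Sfp with the accession as filed and its product quenches rhodamine fluorescence; 0% = enzyme reaction without inhibitor and -100% = no enzyme wells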
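Fluorescence-quenching assay with 15 nM Sfp, 5 uM rhodamine-CoA and 12.5 uM BHQ-2-labelled ybbR peptide in pH 7.6 Hepes/MgCl2 buffer. Enzyme was pre-incubated with compound for 15 min at room temperature. Rate was taken from the 30-min fluorescence change (525/598 nm).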
JMJD2A Tudor – blocks the human JMJD2A Tudor domain; O75164; AlphaScreen JMJD2A-Tudor / H3K4me3 peptide binding; Potency, µM (series often up to 114 µM), for the others: at the highest dose activity change, negative = inhibition, most hits filed as inhibitors; 390,000 compounds, 4.4% hits; AID 504339; also: % is scaled to controls: 0 for no effect and ±100 for the full control effect; nearly all actives have a fitted effect of over 50% in size
G9a block – G9a (human) methyltransferase inhibition; G9a H3K9 monomethylation, AlphaScreen, 2 h; Potency, µM (highest dose often 102 µM), for the others: top-dose activity, negative = inhibition, most hits filed as inhibitors; 350,000 compounds, 8.8% hits; also: % is scaled to controls: 0 for no effect and ±100 for the full control effect; nearly all actives have a fitted effect of over 75% in size
Target sequence (Q96KQ7 913-1193 limits assumed): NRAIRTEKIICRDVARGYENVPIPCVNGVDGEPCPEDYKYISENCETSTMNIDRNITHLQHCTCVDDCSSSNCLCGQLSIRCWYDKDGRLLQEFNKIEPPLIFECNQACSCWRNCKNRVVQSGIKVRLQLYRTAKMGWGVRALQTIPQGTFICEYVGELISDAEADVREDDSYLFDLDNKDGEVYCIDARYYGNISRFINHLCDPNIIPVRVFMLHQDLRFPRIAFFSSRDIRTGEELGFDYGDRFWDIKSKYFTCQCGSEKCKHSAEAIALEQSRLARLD
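AlphaScreen read-out: biotin-H3K9 peptide (500 nM) methylation by 20 nM enzyme with 20 uM SAM, 2 h at room temperature after 15 min compound preincubation; anti-monomethyl H3K9 antibody plus donor/acceptor beads, 10 min dark.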
TDP1 block – TDP1 (human) enzyme inhibition; Q9NUW8; recombinant TDP1, AlphaScreen DNA substrate cleavage; Potency, µM (doses to about 130 µM), for inactives: at the highest dose activity change, negative = inhibition, usual class: inhibitors; 350,000 compounds, 0.28% hits; AID 485290; also: % is scaled to controls: 0 for no effect and ±100 for the full control effect; nearly all actives have a fitted effect of over 40% in size
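Signal: AlphaScreen proximity between streptavidin donor and anti-FITC acceptor beads on intact substrate. Reaction: Tdp1 1 nM, substrate 15 nM final, 5 min RT after 15 min compound preincubation.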
HP1b chromo inh – blocks HP1-beta chromodomain binding to methylated histone tails; 390,000 compounds, 0.56% hits; Potency, µM (top dose mostly 114 µM), without a hit: top-dose activity change, negative = inhibition, most hits filed as inhibitors; AlphaScreen HP1-beta / biotin-H3K9me3 peptide binding; also: nearly all actives have a fitted effect of over 70% in size
Target sequence (P83916 whole entry, looked up): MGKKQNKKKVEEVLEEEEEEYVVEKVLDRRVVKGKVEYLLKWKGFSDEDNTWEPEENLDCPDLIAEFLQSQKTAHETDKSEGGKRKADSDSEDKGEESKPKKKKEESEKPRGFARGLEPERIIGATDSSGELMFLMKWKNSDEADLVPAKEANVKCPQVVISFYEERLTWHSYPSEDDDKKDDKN
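Compound inhibition of the preformed complex between 50 nM HP1-beta and 50 nM biotinylated H3K9me3 peptide was read by AlphaScreen. Buffer was PBS pH 7.4 with 0.01% Tween-20. Incubations ran 30 min at room temperature, with 10 ug/mL donor/acceptor beads.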
An asterisk follows results filed as active; ? = inconclusive; · = not tested or not shown; ! = repeats disagree; [ ] = dose if it differs, or a comment. Compounds with a hit are over-represented: about 12% of the library has one in this group of screens. Calls follow the shape of the dose curve; as a rule, active = well fitted curve in the direction sought with a large enough effect; inconclusive = small, poorly fitted or top-dose-only effect, or another doubt; inactive = no such curve, though single readings can be large; an effect the other way counts as inactive or inconclusive. Potency is read from the fitted curve at half-maximal effect.

SMILES	BAZ2B inh	Sfp inh	JMJD2A Tudor	G9a block	TDP1 block	HP1b chromo inh
COc1ccc(C(NC(=O)c2ccco2)c2ccc(OC)c(OC)c2)cc1OC	10%	4%	-6%	4%	8%	26%
COc1ccc(-c2cc(-c3c(O)c(OC)c4occc4c3OC)[nH]n2)cc1	-37%	?	?	15%[12.7 µM]	6%	0%
COc1ccc2sc(-c3ccc(N(C)C)cc3)c(C#Cc3cncn3C)c2c1	·	·	22µM*	·	9%	-27%
Cc1ccc[n+](CC(=O)Nc2c(Cl)cc(Cl)cc2Cl)c1	-5%	20%	-13%	0%	-3%	7%
CCCc1cc(=O)[nH]c(SCc2nc(-c3ccc(OC)cc3)no2)n1	1%	·	-30%	10%[59 µM]	5%	20%[57 µM]
COc1ccc(CCNC(=O)CCc2c(C)nc3c4c(C)cc(C)nc4nn3c2C)cc1OC	-10%	·	-16%	-9%[59 µM]	0%	28%
Cc1occc1C(=O)NNC(=S)NC(=O)COc1ccc(Cl)cc1Cl	-18%	9%	-20%	8.9µM*	9%	?
S=c1[nH]nc(C2CCCCC2)n1/N=C/c1ccco1	-9%	-2%	13µM*	1.4µM*	1%	-5%
COc1cccc(NC(=S)/C(=C(\[O-])c2ccc(C)c([N+](=O)[O-])c2)[n+]2ccccc2)c1	?	56µM*	?	?	9%	-22%
COc1ccccc1CN1CC(C(=O)N2CCOCC2)CCC1=O (centres undefined)	-4%	24%	?	·	1%	28%
COCCNC(=S)N(CCc1c(C)[nH]c2ccc(OC)cc12)Cc1ccco1	?	7%	?	50µM*	·	?
CC(C)(C)S(=O)N1Cc2cc(=O)n(Cc3ccccc3)cc2[C@H]1CCO (some centres undefined)	·	·	-8%	·	·	78%
COCCn1nnnc1CN1CCOCC1	-6%	-2%	-22%	50µM*	3%	7%
O=C(c1ccc(COc2ccccc2Br)cc1)N1CCCCCC1	32%	?	22%	42%[12.7 µM]	0%	67%
O=C(NCCN1CCOCC1)C(=O)NCc1ccco1	-16%	14%	-1%	2%	-5%	53%
O=C(CN1CCN(c2ccccc2F)CC1)Nc1ccccc1F	-14%	5%	-14%	50µM*	0%	36%
Cc1ccc(NC(=S)N2CCCC(CO)C2)c(C)c1 (centres undefined)	-1%	11%	-6%	4%	·	13%[57 µM]
COc1cc(C(=O)NNC(=O)c2cc(C)[nH]n2)cc(OC)c1OC	-36%	-14%	?	13µM*	5%	-25%
O=C(NC(Cc1ccccc1)C(=O)O)/C(=C\c1ccc(Cl)cc1)NC(=O)c1ccco1 (centres undefined)	-15%	18%	-8%	79µM*	5%	45%
O=C(CSCC(=O)Nc1cccc2ccccc12)Nc1cccc2ccccc12	?	8%	-21%	·	3%	25%
Cc1ccccc1NC(=O)CSc1ccc(-c2ccco2)nn1	-34%	22µM*	-26%	-19%[59 µM]	3%	11%
CCN(CC)C(=O)N1CCN(C(=O)N(CC)CC)CC1	6%	16%	3%	15%[0.501 µM]	5%	33%
CCOc1cc(C(=O)NCCC(=O)N2CCC3(CC2)NCCc2[nH]cnc23)cc(OCC)c1OCC	-38%	8%	-12%	10%[59 µM]	2%	18%
CN(C(=O)CSc1cn(CC(=O)N2CCCCCC2)c2ccccc12)c1ccccc1	?	·	-11%	-3%[59 µM]	-5%	26%
O=c1[nH]c(Nc2ccccc2Cl)cc2ccccc12	·	·	-7%	·	·	27%
SMILES	BAZ2B inh	Sfp inh	JMJD2A Tudor	G9a block	TDP1 block	HP1b chromo inh
Cc1ccc(NC(C(=O)c2ccccc2)c2ccccc2)cc1 (centres undefined)	·	·	-34%	·	·	-9%[57 µM]
Cc1noc(C)c1COc1ccccc1C(=O)N(C)Cc1ccc(C(C)(C)C)cc1	9%	·	-21%	0%[12.7 µM]	3%	22%
CC1CN(C(=O)N2CCC(C(=O)NCCC3=CCCCC3)CC2)c2ccccc2O1 (centres undefined)	-13%	·	-9%	-29%[59 µM]	3%	24%
Cc1ccc(C(=O)OCC(=O)N2CCOCC2)cc1	4%	17%	-10%	18%	-3%	-8%
COC(=O)c1ccc(N=NNc2ccc(C(=O)OC)cc2)cc1	-29%	5%	-9%	-26%[59 µM]	3%	18%
Cc1ccc(C(=O)N2C(=O)C(c3ccccc3)Oc3ccccc32)cc1 (centres undefined)	25%	12%	42%	218%	·	118%
O=S(=O)(c1ccccc1F)N1CCc2ccccc2C1	45%	6%	-12%	·	·	32%
Cn1c(SCC(=O)Nc2ccc3nc(SCC(=O)NC4CC4)sc3c2)nnc1-c1ccccc1	9%	0%	-4%	9%	-4%	18%
O=c1c2ccccc2oc2cc(OCc3ccc(F)cc3)cc(O)c12	-2%	-2%	-5%	?	·	43%
CC(=O)NC(C(=O)c1ccccc1)C(=O)c1ccccc1	-2%	9%	3%	50µM*	1%	46%
CCCCCOC(=O)C(C)c1c(C)[nH]c(=S)[nH]c1=O (centres undefined)	12%	11%	10%	71µM*	2%	41%
CC1(C)CC(=O)C(/C=N/c2ncccc2C(=O)O)=C(O)C1	6%	-8%	0%	50µM*	9%	44%
CCc1ccc(CCC(=O)Nc2nccs2)o1	-38%	8.9µM*	-35%	?	10%	-2%
Cc1ccc(NS(=O)(=O)c2ccc(-c3ccccc3)cc2)cc1C	·	·	-13%	·	-4%	·
CC(C)n1cc(/C=N/NC(=O)COc2cccc3cccnc23)c2ccccc21	9%	?	-30%	45µM*	3%	29%
CN1CCN(c2ccc([N+](=O)[O-])cc2C(=O)N2CCCCC2)CC1	8%	23%	-3%	-11%[59 µM]	4%	14%
COc1ccc(-n2ncc3c(NCc4ccco4)ncnc32)cc1	?	-2%	?	45µM*	5%	15%
CCCCNC(=O)c1cc2c(C)cc(C)cc2[nH]1	-25%	5%	-19%	50µM*	-1%	33%
Cc1ccc2nc(NC(=S)NC(=O)c3ccc(OC(C)C)cc3)sc2c1	56µM*	-93%	-5%	·	4%	22%
O=C(CN1CCN(c2ccc(O)cc2)CC1)NCC(=O)Nc1ccc(F)c(F)c1F	-2%	·	45µM*	?	0%	?
CCOC(=O)c1sc(NC(=O)c2nc(SC)ncc2Cl)c(C(=O)OCC)c1C	-3%	·	-11%	-22%[59 µM]	-1%	23%
